Results published in PubChem BioAssay (EPA / NIEHS).
Values joined by “and” are separate entries in the source; they are usually repeats but may differ in a detail not shown here. Equal values may be shown once. Where a structure was tested more than once in an assay, its records may differ in their call. Active and inactive are the calls of the source. The calls were made as follows: active = hit-call score of the fitted dose curve at least 0.9, where 1 is the maximum; inactive = score below 0.9.

Assays:
Settings in all cases: actives raise or lower the signal
[1] = CEETOX_H295R_OHPREG: CeeTox H295R High-throughput Steroidogenesis Assay for OH-Pregnenolone (OHPREG) (AID 2283434)
How it was run: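 H295R cells pre-stimulated 48 h with 10 uM forskolin, then exposed 48 h to chemical in 0.1% DMSO. 17alpha-hydroxypregnenolone in medium quantified by MTBE extraction and HPLC-MS/MS; bidirectional fit versus DMSO, viability checked by MTT.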

[2] = CEETOX_H295R_OHPROG: CeeTox H295R High-throughput Steroidogenesis Assay for OH-Progesterone (OHPROG) (AID 2283435);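 as to AC50: 17alpha-hydroxyprogesterone secreted into medium measured by HPLC-MS/MS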
How it was run: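 H295R, 10 uM forskolin prestim 48 h; cmpd in 0.1% DMSO 48 h; medium MTBE-extracted, HPLC-MS/MS for OH-progesterone; 7-pt std curve; bidirectional fit vs DMSO; MTT viability, chemicals diluted until viability >/=70%.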

[3] = CEETOX_H295R_ESTRADIOL: CeeTox H295R High-throughput Steroidogenesis Assay for Estradiol (AID 2283440);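 also: estradiol secreted into medium quantified by LC-MS/MS after dansyl derivatisation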
How it was run: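 Readout is estradiol in conditioned medium, quantified by reverse-phase HPLC-MS/MS against a 7-point standard curve. Cells: H295R, forskolin-stimulated, then dosed 48 h in 0.1% DMSO; activity fitted in both directions relative to DMSO.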

[4] = CEETOX_H295R_ESTRONE: CeeTox H295R High-throughput Steroidogenesis Assay for Estrone (AID 2283441);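 also: estrone secreted into medium measured by LC-MS/MS after dansyl derivatization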
How it was run: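 H295R cells prestimulated 48 h with 10 uM forskolin, then exposed 48 h to chemicals in 0.1% DMSO final; estrone in medium extracted with MTBE, dansyl-derivatized, quantified by HPLC-MS/MS; bidirectional fitting versus DMSO, viability by MTT.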

[5] = CEETOX_H295R_PROG: CeeTox H295R High-throughput Steroidogenesis Assay for Progesterone (PROG) (AID 2283442);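 as to AC50: human H295R adrenal cells primed with 10 µM forskolin before dosing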
How it was run: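 Measured analyte is progesterone secreted by H295R cells at 48 h of chemical treatment, following 10 uM forskolin priming. Quantitation used HPLC-MS/MS against a 7-point standard curve; cytotoxicity was checked by MTT absorbance.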

[6] = CEETOX_H295R_11DCORT: CeeTox H295R High-throughput Steroidogenesis Assay for 11-Deoxycortisol (11DCORT) (AID 2283432);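 as to AC50: 11-deoxycortisol secreted into the medium measured by LC-MS/MS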
How it was run: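 Human adrenal H295R cells were prestimulated with 10 uM forskolin for 48 h, then exposed to test chemical (0.1% DMSO final) for 48 h. Medium 11-deoxycortisol was quantified by MTBE extraction and HPLC-MS/MS; bidirectional fitting relative to DMSO.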

[7] = CEETOX_H295R_ANDR: CeeTox H295R High-throughput Steroidogenesis Assay for Androstenedione (ANDR) (AID 2283436)
How it was run: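 H295R cells, following OECD 456 with minor changes, exposed to chemicals for 48 h. Androstenedione in the medium was quantified by HPLC-MS/MS after MTBE extraction. Fitting was bidirectional versus DMSO; chemicals were diluted until MTT viability was ≥70%.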

[8] = CEETOX_H295R_CORTIC: CeeTox H295R High-throughput Steroidogenesis Assay for Corticosterone (CORTIC) (AID 2283437);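 also: corticosterone secreted into medium quantified by mass spectrometry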
How it was run: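 H295R adrenal cells prestimulated 48 hours with 10 uM forskolin, then exposed 48 hours to chemical in 0.1% DMSO. Corticosterone in medium measured by HPLC-MS/MS after MTBE extraction; MTT viability in the same wells; bidirectional fit versus DMSO.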

[9] = CEETOX_H295R_CORTISOL: CeeTox H295R High-throughput Steroidogenesis Assay for Cortisol (AID 2283438);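 also: cortisol secreted into medium quantified by LC-MS/MS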
How it was run: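 Forskolin 10 uM 48 h prestim → test cmpd in DMSO (0.1% final) 48 h → medium MTBE-extracted → LC-MS/MS cortisol vs 7-pt std curve. Gain/loss of signal fitted vs DMSO. MTT viability in same wells.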

[10] = CEETOX_H295R_DOC: CeeTox H295R High-throughput Steroidogenesis Assay for DOC (AID 2283439)
How it was run: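 Readout: 11-deoxycorticosterone in culture medium by reverse-phase C18 HPLC with ESI+ tandem MS after MTBE extraction. Cells: H295R, forskolin-primed (10 uM, 48 h), chemical-treated 48 h; DMSO 0.1% final. Activity fitted bidirectionally versus DMSO.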

Measured: AC50

c1ccc2c(c1)Nc1ccccc1S2
active: [1] 6.86 µM and 2.55 µM | [2] 20.4 µM and 25 µM and 18.1 µM | [4] 9.58 µM and 17.3 µM and 12 µM | [5] 2.23 µM and 2.16 µM and 12.2 µM
inactive: [1] | [3]

Nc1ccc([N+](=O)[O-])cc1Cl
not listed: [3] | [4]
inactive: all other assays above

CCCCOCCOP(=O)(OCCOCCCC)OCCOCCCC
not listed: [7]
inactive: all other assays above

Nc1cc2c3c(c1)C(c1ccccc1)=N[C@@H](NC(=O)c1cccnc1)C(=O)N3CC2
active: [6] 62 µM | [1] 27.6 µM | [2] 4.41 µM | [8] 18.3 µM | [9] 76.8 µM | [10] 33.8 µM | [5] 3.44 µM
inactive: [3] | [4]

Nc1ccc(Cl)cc1
active: [2] 25.5 µM | [10] 50 µM | [5] 16.5 µM
inactive: [6] | [1] | [8] | [9]

ClC(Cl)=C(c1ccc(Cl)cc1)c1ccccc1Cl
inactive: all assays above

O=S1(=O)OCC2C(CO1)C1(Cl)C(Cl)=C(Cl)C2(Cl)C1(Cl)Cl (centres undefined)
active: [6] 7.28 µM | [1] 2.84 µM | [2] 10 µM | [9] 9.67 µM | [10] 7.77 µM | [5] 1.03 µM
inactive: [8] | [3] | [4]

CCCCc1ccc(O)cc1
active: [8] 28.3 µM | [9] 28.4 µM | [4] 32.2 µM
not listed: [7]
inactive: all other assays above

CCOP(=S)(NC(C)C)Oc1ccccc1C(=O)OC(C)C (centres undefined)
active: [6] 12.8 µM | [2] 4.65 µM | [8] 6.94 µM | [5] 6.65 µM
not listed: [7]
inactive: all other assays above

CCOP(=S)(Oc1ccc([N+](=O)[O-])cc1)c1ccccc1 (centres undefined)
active: [2] 0.404 µM | [5] 0.786 µM
inactive: [1] | [3] | [4]

O=P(Oc1ccccc1)(Oc1ccccc1)Oc1ccccc1
inactive: [8] | [9] | [10] | [3]
active: [6] 2.92 µM | [1] 3.68 µM | [2] 1.85 µM | [5] 1.37 µM

COP(N)(=S)OC
not listed: [3] | [4]
inactive: all other assays above

c1ccc(OP(Oc2ccccc2)Oc2ccccc2)cc1
not listed: [7]
inactive: all other assays above

Cc1cccc(N)c1
inactive: [1] | [2] | [5]

CC(C)Nc1ccc(Nc2ccccc2)cc1
not listed: [7]
inactive: all other assays above

CCNc1nc(Cl)nc(NC(C)(C)C)n1
active: [1] 9.93 µM | [4] 1.51 µM
inactive: all other assays above

Oc1ccc(I)cc1
active: [2] 18.6 µM | [5] 17 µM
not listed: [7]
inactive: all other assays above

Cc1ccc(O)cc1C
inactive: [1] | [2] | [3] | [4] | [5]

CC(C)(C)c1ccc(O)cc1
inactive: [1] | [5]
active: [2] 24.2 µM

CCC(C)(C)c1ccc(O)cc1
active: [2] 15.5 µM | [10] 21.9 µM
not listed: [7]
inactive: all other assays above

Nc1ccc2ccccc2c1
active: [2] 13.9 µM | [5] 13.8 µM
inactive: [1] | [3] | [4]

N#Cc1c(-c2ccc(Cl)cc2)[nH]c(C(F)(F)F)c1Br
active: [6] 0.37 µM | [2] 0.282 µM | [8] 0.291 µM | [9] 0.645 µM | [10] 0.253 µM
inactive: all other assays above

Cc1ccc(N)cc1N
inactive: [6] | [1] | [8] | [10] | [3] | [4]

CCOP(=S)(OCC)SCn1nnc2ccccc2c1=O
active: [2] 10 µM | [5] 8.4 µM
not listed: [7]
inactive: all other assays above

CO/N=C(/C(=O)OC)c1ccccc1COc1ccccc1C
active: [6] 3.98 µM | [1] 13.1 µM | [2] 4.07 µM | [7] 21.2 µM | [9] 9.52 µM | [5] 4.24 µM
inactive: [8] | [10]

CC(=O)c1ccc(-c2ccccc2)cc1
active: [2] 25.8 µM | [7] 50 µM | [8] 18.9 µM | [10] 36.5 µM
inactive: [6] | [1] | [9] | [5]

O=S(=O)(c1ccc(O)cc1)c1ccc(O)cc1
inactive: [1] | [8] | [4]
active: [6] 19.1 µM | [2] 0.82 µM | [9] 28.4 µM | [10] 3.31 µM | [3] 18.3 µM | [5] 1.32 µM
